Assay results as given in PubChem BioAssay (Tox21).
Results filed as inconclusive are left out. Calls of active or inactive are those of the source. Unless noted, calls come from the whole dose curve; as a rule, active = well fitted curve in the direction sought with a large enough effect in the repeat runs; inconclusive = weak or mixed curves; inactive = no such curve, though single readings can be large; an effect the other way counts as inactive or inconclusive.

How the values were obtained:
[1] = qHTS assay to identify small molecule agonists of the hypoxia (HIF-1) signaling pathway - cell viability counter screen (AID 1224844; calls by dose curve; note: nearly all actives have a fitted effect of over 50% in size)
How it was run: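 Cytotoxicity was measured in parallel with the HRE-driven beta-lactamase readout: after 17 hrs of compound exposure at 37C, HRE-bla ME-180 cells received CellTiter-Glo and luminescence was recorded 30 min later.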

[2] = qHTS assay to identify small molecule agonists of H2AX (AID 1224845; active = well fitted activation curve with a large enough effect in the signal ratio in the repeat runs, not every such curve was filed as active; the % refers to the signal ratio)
How it was run: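 Wild-type CHO-K1 cells plated overnight, then exposed 3 hr at 37C to compounds at 15 concentrations (0.76% DMSO). Lysed, then HTRF anti-pH2AX(S139)-cryptate/anti-H2AX-d2 detection after 24 hr at room temperature; emissions 665 and 620 nm.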

[3] = qHTS assay to identify small molecule agonists of the hypoxia (HIF-1) signaling pathway (AID 1224846; active = well fitted activation curve with a large enough effect in the signal ratio in the repeat runs, not every such curve was filed as active; the % refers to the signal ratio)
How it was run: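 Compounds from the Tox21 10K library, dissolved in DMSO, are tested for induction of a hypoxia response element–controlled beta-lactamase reporter in ME-180 cells. Exposure lasts 17 hrs at 37C after a 5 hr settling period, followed by CCF4-AM FRET substrate.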

[4] = qHTS assay to identify small molecule agonists of H2AX - cell viability counter screen (AID 1224847; calls by dose curve; note: top concentration of the series differs between compounds; nearly all actives have a fitted effect of over 30% in size)
How it was run: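 Viability of CHO-K1 (wild type) cells after 3 hr compound exposure was measured by CellTiter-Glo luminescence.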

[5] = qHTS assay to identify small molecule antagonists of the estrogen related receptor (ERR) signaling pathway from Tox21 library (AID 1224848); note: nearly all actives have a fitted effect of over 50% in size
How it was run: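 First, 2,000 ERR cells per well were plated and held 6 h at 37 C/5% CO2. Next, compounds in DMSO were pinned in and left 18 h at 37 C. Finally, ONE-Glo was added and luminescence read after 30 min at room temperature.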

[6] = qHTS assay to identify small molecule agonists of the estrogen related receptor (ERR) signaling pathway from Tox21 library (AID 1224849; calls by dose curve; note: nearly all actives have a fitted effect of over 15% in size); conditions: ERR reporter cell line, ONE-Glo luciferase, 18 h; at 92.4 µM (top of the series) unless noted
How it was run: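 Cells carrying the ERR reporter were plated and allowed to settle for 6 h, exposed to library compounds for 18 h at 37 C, then lysed with ONE-Glo and luminescence measured.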

[7] = qHTS RealTime-Glo MT Cell Viability Assay in HepG2 cells - 24 hour (AID 1224867); note: nearly all actives have a fitted effect of over 50% in size
How it was run: (§1)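 Viability was tracked continuously by NanoLuc luminescence from prosubstrate reduced by living HepG2 cells, at successive time points over 40 h of compound exposure. Cells with reagent were preincubated 5 h at 37 °C before compound addition.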

[8] = qHTS RealTime-Glo MT Cell Viability Assay in HEK293 cells - 32 hour (AID 1224868); note: top concentration of the series differs between compounds; nearly all actives have a fitted effect of over 50% in size
How it was run: (§2)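 Viability tracked continuously by luminescence as live cells reduce a prosubstrate for NanoLuc; HEK293 cells preincubated 5 h, compound-treated at 37 C, and read at 0, 8, 16, 24, 32 and 40 h.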

[9] = A CellTox Green Cytotoxicity Assay to monitor cytotoxicity in HEK293 cells - 0 hour (AID 1224869); note: nearly all actives have a fitted effect of over 50% in size
How it was run: (§3)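 Cells (HEK293, 600/well) and dye reagent are dispensed together. After 5 h at 37 C, 23 nL compound is pinned in. Plates stay at 37 C for 40 h with fluorescence read at 0h, 8h, 16h, 24h, 32h and 40h.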

[10] = qHTS RealTime-Glo MT Cell Viability Assay in HepG2 cells - 40 hour (AID 1224870); note: nearly all actives have a fitted effect of over 50% in size
How it was run: (§4)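 HepG2 cells mixed with RealTime-Glo MT reagents (NanoLuc plus cell-permeant prosubstrate) were seeded at 600 cells/well, incubated 5 h at 37 C/5% CO2, then pinned with compounds in DMSO; nonlytic luminescence tracked viability during 40 h treatment.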

[11] = A CellTox Green Cytotoxicity Assay to monitor cytotoxicity in HEK293 cells - 40 hour (AID 1224871); note: nearly all actives have a fitted effect of over 45% in size
How it was run: as §3

[12] = qHTS RealTime-Glo MT Cell Viability Assay in HEK293 cells - 16 hour (AID 1224872)
How it was run: as §2

[13] = qHTS RealTime-Glo MT Cell Viability Assay in HepG2 cells - 8 hour (AID 1224873); note: nearly all actives have a fitted effect of over 55% in size
How it was run: as §4

[14] = qHTS RealTime-Glo MT Cell Viability Assay in HEK293 cells - 40 hour (AID 1224874); conditions: RealTime-Glo luminescence; max response: stronger effect = lower value; note: nearly all actives have a fitted effect of over 50% in size
How it was run: (§5)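 Real-time viability in HEK293: signal arises when living cells convert a prosubstrate for NanoLuc in the medium, so luminescence tracks viable cell number. Compound (23 nL, DMSO) added 5 h post-seeding; kinetic reads at 0–40 h, 37 C.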

[15] = A CellTox Green Cytotoxicity Assay to monitor cytotoxicity in HEK293 cells - 24 hour (AID 1224875); note: nearly all actives have a fitted effect of over 45% in size
How it was run: as §3

[16] = A CellTox Green Cytotoxicity Assay to monitor cytotoxicity in HepG2 cells - 16 hour (AID 1224876); note: nearly all actives have a fitted effect of over 45% in size
How it was run: (§6)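 Cells and non-lytic dye reagent are dispensed together (600 HepG2 cells/well) and incubated 5 h before DMSO compound transfer. Kinetic fluorescence is then recorded in the same wells during 40 h at 37 C.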

[17] = qHTS RealTime-Glo MT Cell Viability Assay in HepG2 cells - 32 hour (AID 1224877); note: nearly all actives have a fitted effect of over 55% in size
How it was run: as §1

[18] = A CellTox Green Cytotoxicity Assay to monitor cytotoxicity in HepG2 cells - 24 hour (AID 1224878); note: nearly all actives have a fitted effect of over 45% in size
How it was run: as §6

[19] = A CellTox Green Cytotoxicity Assay to monitor cytotoxicity in HepG2 cells - 40 hour (AID 1224879); note: nearly all actives have a fitted effect of over 40% in size
How it was run: as §6

[20] = qHTS RealTime-Glo MT Cell Viability Assay in HEK293 cells - 0 hour (AID 1224880)
How it was run: as §5
% is set by controls: 0 for no effect and ±100 for the full control effect.

ClCBr
inactive: Potency [1] | Potency [2] | Potency [3] | Potency [4] | Potency [5] | activity change, positive = activation [6] 5.96% | Potency [7] | Potency [8] | Potency [9] | Potency [10] | Potency [11] | Potency [12] | Potency [13] | max response [14] 7.13% | Potency [15] | Potency [16] | Potency [17] | Potency [18] | Potency [19] | Potency [20]

CCn1cc[n+](C)c1 (tested in a mixture with another compound)
inactive: Potency [1] | Potency [2] | Potency [3] | Potency [4] | Potency [7] | Potency [8] | Potency [9] | Potency [10] | Potency [11] | Potency [12] | Potency [13] | max response [14] -0.353% | Potency [15] | Potency [16] | Potency [17] | Potency [18] | Potency [19] | Potency [20]

COc1nc(C)nc(NC(=O)NS(=O)(=O)c2ccccc2Cl)n1
inactive: Potency [1] | Potency [2] | Potency [3] | Potency [4] | Potency [5] | activity change, positive = activation [6] 7.61% | Potency [7] | Potency [8] | Potency [9] | Potency [10] | Potency [11] | Potency [12] | Potency [13] | max response [14] 1.45% | Potency [15] | Potency [16] | Potency [17] | Potency [18] | Potency [19] | Potency [20]

CC1CCCC1
inactive: Potency [1] | Potency [2] | Potency [3] | Potency [4] | Potency [7] | Potency [8] | Potency [9] | Potency [10] | Potency [11] | Potency [12] | Potency [13] | max response [14] -28.5% | Potency [15] | Potency [16] | Potency [17] | Potency [18] | Potency [19] | Potency [20]

C=CCBr
inactive: Potency [1] | Potency [2] | Potency [3] | Potency [4] | Potency [7] | Potency [8] | Potency [9] | Potency [10] | Potency [11] | Potency [12] | Potency [13] | max response [14] 0.528% | Potency [15] | Potency [16] | Potency [17] | Potency [18] | Potency [19] | Potency [20]

OCC(Br)CBr (stereo not given)
inactive: Potency [1] | Potency [2] | Potency [3] | Potency [4] | Potency [7] | Potency [8] | Potency [9] | Potency [10] | Potency [11] | Potency [12] | Potency [13] | max response [14] -11.1% | Potency [15] | Potency [16] | Potency [17] | Potency [18] | Potency [19] | Potency [20]

O=C(O)CCCCCCNC1c2ccccc2CCc2ccccc21
inactive: Potency [1] | Potency [2] | Potency [3] | Potency [4] | Potency [7] | Potency [8] | Potency [9] | Potency [10] | Potency [11] | Potency [12] | Potency [13] | max response [14] 11.4% | Potency [15] | Potency [16] | Potency [17] | Potency [18] | Potency [19] | Potency [20]
